# Data published in PubChem BioAssay (NCI).
# This is part of a sample that, as a whole, favours compounds with a hit. Of some 79,000 tested, about 15% had one in any assay. Values without a mark were called inactive. The source made the active and inactive calls. Cut-off read from the data, not from the text of the source: active = growth inhibition above about 70%; inactive = the rest.
# How the values were obtained:
# [1] = NCI Yeast Anticancer Drug Screen. Data for the rad50 strain (AID 155);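 note: 0% = growth of vehicle-only cultures of the same strain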; conditions: S. cerevisiae rad50 strain growth inhibition, active compounds read high; at 50.0 µM unless noted
# Method in brief: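 Inhibition values express reduced yeast growth in compound-treated cultures relative to vehicle-treated controls.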
# [2] = NCI Yeast Anticancer Drug Screen. Data for the mec2-1 strain (AID 157); conditions: S. cerevisiae mec2-1 strain, active compounds read high; at 50.0 µM unless noted
# Method in brief: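 Yeast mec2-1 mutant treated with compound. Readout: growth inhibition vs vehicle controls.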
# [3] = NCI Yeast Anticancer Drug Screen. Data for the sgs1 mgt1 strain (AID 161);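 note: 0% = growth of cultures given vehicle only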; conditions: S. cerevisiae sgs1 mgt1 strain, active compounds read high; at 50.0 µM unless noted
# Method in brief: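 Test agents were incubated with a DNA-repair-mutant yeast strain. Growth was then read and compared against vehicle-treated controls.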
# [4] = NCI Yeast Anticancer Drug Screen. Data for the cln2 rad14 strain (AID 165);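 note: 0% = growth equal to vehicle treated cultures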; conditions: S. cerevisiae cln2 rad14 strain, active compounds read high; at 50.0 µM unless noted
# Method in brief: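 cln2 rad14 yeast strain; compound exposure; growth inhibition read vs vehicle controls.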
# [5] = NCI Yeast Anticancer Drug Screen. Data for the bub3 strain (AID 167); conditions: S. cerevisiae bub3 mutant strain, active compounds read high; at 50.0 µM unless noted
# Method in brief: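 Steps: expose the mutant yeast strain to compound; grow alongside vehicle-treated cultures; measure growth; express inhibition against the vehicle cultures.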
# [6] = NCI Yeast Anticancer Drug Screen. Data for the mlh1 rad18 strain (AID 175); conditions: S. cerevisiae mlh1 rad18 strain growth inhibition, active compounds read high; at 50.0 µM unless noted
# Method in brief: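 Yeast w/ defined DNA-repair lesions; compound exposure; growth vs vehicle controls → % inhibition.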
SMILES,growth inhibition [1],growth inhibition [2],growth inhibition [3],growth inhibition [4],growth inhibition [5],growth inhibition [6]
O=C1OC(=O)C2=C1CCc1ccc3ccccc3c12,-29.8%,-22.1%,5.9%,-29.6%,5.75%,-5.2%
COc1ccc(C=O)cc1OCc1ccccc1,-10.2%,-29.4%,-3.15%,-7.35%,-18.2%,7.55%
CCCCCCCCCCCCSC(=S)c1c(C)[nH]n(CCCCCCCCCCCC)c1=O,39.9%,25.9%,42.3%,26.2%,21.9%,12.8%
O=C(O)C(=O)c1c(O)[nH]c2ccccc12,1.35%,-10.1%,11.5%,-14.8%,-8%,17.6%
CC1=NCC[N+]1(CCc1ccccc1)Cc1ccccc1 (stereo unspecified),3.15%,-5%,-19.8%,-26.9%,-35%,-11.7%
CCOC(=O)N1CCN(C(=O)CC(C)=O)CC1,2.35%,-32.5%,-0.15%,19.1%,4.45%,16.6%
O=C1CSC(c2cccc([N+](=O)[O-])c2)N1c1nncs1 (stereo unspecified),8.55%,11.7%,6.8%,5.15%,3.4%,5.5%
COC1OC(CO)C(O)C(O)C1OS(=O)(=O)c1ccc(C)cc1 (stereo unspecified),5.7%,-3%,-10.1%,1.75%,-1.85%,-13.2%
CCC1CC(=O)c2ccccc2O1 (stereo unspecified),0.65%,9.55%,-20.4%,-2.55%,5.4%,0.4%
O=c1oc2ccccc2c(O)c1Cc1ccccc1Cc1c(O)c2ccccc2oc1=O,4.4%,4.65%,-13.2%,10.9%,-19.9%,65%
Cc1ccc(NP(=O)(Nc2ccc(C)cc2)c2ccc([N+](=O)[O-])cc2)cc1,93.2% (active),94.2% (active),92.7% (active),92.1% (active),85.3% (active),95.6% (active)
COc1cccc(Br)n1,-4.15%,-17.1%,6.95%,15.1%,-8.85%,26.9%
CN1OC(=O)OC(C)(c2ccccc2)C1=O (stereo unspecified),2.9%,-12.3%,-2.3%,0.25%,0.6%,-0.05%
N#CC(NNC(=O)Cc1ccccc1)c1ccc(O)cc1 (stereo unspecified),-18.1%,-22.6%,-37.1%,-7.05%,-25.6%,-32.5%
CC(C)(C)OC(=O)C(=[N+]=[N-])C(=O)OC(C)(C)C,8.75%,1.5%,2.3%,-28.5%,-7.15%,17.7%
CSCCCCC(N)C(=O)O (stereo unspecified),0.05%,3%,-0.9%,-14%,12.4%,-3.85%
COc1cccc(C)c1O,9.8%,-7.35%,-7.8%,6.55%,20.6%,3.3%
COc1cc2c[n+](C)c3c4cc(OC)c(OC)cc4c(OCc4ccccc4)cc3c2cc1OC,86% (active),89.8% (active),88.1% (active),88.7% (active),87.5% (active),91.2% (active)
CCCN(CCC)CC(O)CNc1cc(OC)cc2cccnc12 (stereo unspecified),9.75%,-16.2%,6.7%,-35.7%,19.9%,5.7%
O=C(NCN1CCOCC1)NC(=O)NCN1CCOCC1,-10.6%,7.4%,-7.6%,-3.9%,12.2%,-3.95%
O=P1(O)c2ccccc2Nc2cc(C(F)(F)F)ccc21,24.1%,-8.25%,-9.8%,8.7%,-9.85%,-49.4%

SMILES,growth inhibition [1],growth inhibition [2],growth inhibition [3],growth inhibition [4],growth inhibition [5],growth inhibition [6]
OC1(Cc2ccccc2)CCCCCC1,-2.3%,1.3%,2.15%,-64.7%,-0.95%,1.95%
O=C(NSN1CCOCC1)c1ccccc1,38.8%,25.8%,30%,-45.6%,2.5%,38%
O=C(NCCCCCSC(=O)c1ccccc1)c1ccccc1,-0.35%,4.6%,7.95%,13.8%,15.7%,-4%
CC(=O)OC1CC(n2cc(F)c(=O)[nH]c2=O)OC1CO (stereo unspecified),7.95%,12.2%,-10.4%,-17%,-0.45%,2.5%
CN(C)c1nc(NC(=O)NC(=O)c2c(F)cccc2F)nc(N(C)C)n1,-2%,11.3%,1.55%,8.45%,18.8%,10.3%
C[Si](C)(CCl)N([Si](C)(C)CCl)[Si](C)(C)CCl,13.1%,8.55%,0.7%,-19.7%,-2.6%,-10.1%
O=C(O)C(F)(F)C(F)(F)C(F)(F)F,5.95%,-2.3%,-6.75%,14.6%,1.15%,3.25%
CC1=NC(C)(C)N(O)C1(C)C,-21.9%,-4.3%,-3.05%,-0.8%,-9%,-53.5%
CO/N=C1/OC(=O)OCC1(c1ccccc1)c1ccccc1,5.45%,-3.4%,2.7%,11.1%,6.3%,-3.3%
O=C1OC(C2OC(=O)C(=O)C2C2CCCCCCC2=O)C(C2CCCCCCC2=O)C1=O (stereo unspecified),45.5%,9.15%,29.4%,32.9%,39.2%,26.4%
COC1=CC(=O)c2cc3ccc(OC)c(N)c3nc2C1=O,12.8%,-7.2%,5.45%,-4.2%,13.3%,-10.9%
CC(=O)c1ccc2c(c1)sc1ccccc12,66.9%,-25.3%,-6.4%,-2.25%,28.5%,55.9%
CC(=O)ONC(C(=O)C(C)(C)C)C(=O)C(C)(C)C,-1.4%,-4.4%,-3.9%,24.7%,-2.7%,-4.8%
NC1=CNC(=O)C1,1.65%,1.45%,-3.05%,-1.65%,14.1%,-7.4%
CCSCCC#N,11.2%,4.75%,-13%,0.3%,8.1%,-10.2%
CN(C)C1=NS(=O)(=O)c2ccccc21,-0.75%,1%,-7.25%,-40.3%,6.35%,2.9%
O=C(O)c1c[nH]c2cc(OCc3ccc4ccccc4c3)ccc2c1=O,20.2%,2.55%,-11.3%,-2.05%,-3.05%,6.55%
NC(=S)N/N=C\c1cccc(O)c1O,2.9%,25.1%,21%,7%,13.4%,12.7%
CCOC(=O)C(CCc1ccccc1)(NC(C)=O)C(=O)OCC,10.4%,-7.8%,12.3%,-4.65%,14.3%,-10%
O=C1OC2C(O)C(CO)OC2n2c1cc(=O)[nH]c2=O (stereo unspecified),2.55%,13.9%,9.4%,-4.15%,3.5%,-5.35%
